# Records with an inconclusive call do not appear. Activity calls are given as the source filed them. The call rests on the fitted dose curve; in most records, active means well fitted cell-killing curve with a large enough effect; inconclusive means small, poorly fitted or top-dose-only effect; inactive means flat fitted curve, though single readings scatter.
# Experiment: qHTS assay to identify small molecule inhibitors of chordoma cells - UCH-2 (AID 1259356)
# Settings: UCH-2 chordoma viability, CellTiter-Glo ATP luminescence, 48 h; series mostly up to 46.1 µM; activity change, negative = inhibition: at the top concentration
# Excerpt: NIH Chemical Genomics Center [NCGC]
# Chordoma is a rare and slow growing tumor that can occur anywhere along the spine, from the base of the skull to the tailbone. Current treatment options for chordoma is surgery and radiation therapy for those who are not candidates for surgery. But chordomas tend to return in the same location or surrounding areas of the original tumor after surgery and/or radiation. Chemotherapy can slow down the progression of the tumor. As chordoma is slow growing, the general cytotoxic agents that kill fast growing cells are ineffective, and some patients have been reported to respond to molecularly targeted drugs.
# NCATS Pharmaceutical Collection (NPC) containing approximately 3000 clinically approved and investigational drugs were used to screen at 15 concentrations in a chordoma cell lines, UCH-2, to identify small molecule compounds that can inhibit chordoma cell growth.
# NCGC Assay Protocol Summary:
# Human chordoma cell line UCH-2 was dispensed at 800 per well in 4uL of culture medium into white solid bottom 1536-well plates (Corning Life Sciences, Corning, NY) using a Multidrop Combi (Thermo Scientific, Waltham, MA) dispenser. The assay plates were incubated at 37 C and 5% CO2 for an overnight, and then 23nL of compounds dissolved in DMSO and positive control were transferred using a Pintool station (Wako, San Diego, CA). Compound treatment was followed by the addition of 1uL of the combination compounds (1uM Auranofin, 500nM each of Camptothecin, Doxorubicin, Rubitecan, and Topotecan) and assay medium to each well of the assay plates using Flying Reagent Dispenser (FRD, Aurora Discovery, San Diego, CA). The assay plates were incubated at 37 C and 5% CO2 for 48hr. Then 5uL of CellTiter-Glo reagent (Promega Corporation, Madison, WI) was added to each well of the assay plates using FRD. After 30min incubation at room temperature, the luminescence signal was quantified using a ViewLux plate reader (PerkinElmer, Shelton, CT).
# On the % scale 0 is the no-effect control and ±100 the full control effect; potency means the concentration at half of the fitted maximal effect.
Structure (SMILES),"activity change, negative = inhibition",Potency
CCOC(=O)Oc1c(OC)cc(C(=O)O[C@@H]2C[C@@H]3CN4CCc5c([nH]c6cc(OC)ccc56)[C@H]4C[C@@H]3[C@H](C(=O)OC)[C@H]2OC)cc1OC,11.4% [at 20.6 µM] (inactive),
Cn1c(=O)c2c(ncn2CCOC(=O)C(C)(C)Oc2ccc(Cl)cc2)n(C)c1=O,-14.9% (inactive),
Oc1ccc(/C=C/c2cc(O)cc(O)c2)cc1,-21.1% [at 20.6 µM] (inactive),
Cc1ccc(S(=O)(=O)O)cc1C,4.78% (inactive),
CC/C=C\C/C=C\C/C=C\C/C=C\C/C=C\CCCC(=O)O,-17.6% (inactive),
CC(CC=O)CCCC(C)(C)O (stereo not given),-3.06% (inactive),
CC(C)Cc1ccc([C@@H](C)C(=O)NS(C)(=O)=O)cc1,-3.94% (inactive),
CC(C)C[C@H](NC(=O)[C@@H](Cc1c[nH]c2ccccc12)NC(=O)[C@H](Cc1ccc(O)cc1)NC(=O)[C@H](CO)NC(=O)[C@H](Cc1c[nH]c2ccccc12)NC(=O)[C@H](Cc1cnc[nH]1)NC(=O)[C@@H]1CCC(=O)N1)C(=O)N[C@@H](CCCN=C(N)N)C(=O)N1CCC[C@@H]1C(=O)NCC(N)=O,1.64% (inactive),
Cc1c(C)c2c(c(C)c1OC(=O)CCC(=O)O)CC[C@@](C)(CCC[C@H](C)CCC[C@H](C)CCCC(C)C)O2,-2.61% (inactive),
Nc1nc(/C(=C/CC(=O)O)C(=O)N[C@@H]2C(=O)N3C(C(=O)O)=CCS[C@H]23)cs1,1.55% (inactive),
Nc1ccc(N=Nc2ccccc2)c(N)n1,-17.2% (inactive),
Oc1ccc(Cl)c2c1CCC2,3.89% (inactive),
NC(=O)c1cc[n+](CC2=C(C(=O)O)N3C(=O)[C@@H](NC(=O)C(c4ccccc4)S(=O)(=O)[O-])[C@H]3SC2)cc1 (stereo not given in full),6.09% [at 20.6 µM] (inactive),
CCCOC(=O)c1ccccc1O,-17.7% (inactive),
NC(N)=NCC1COC2(CCCCC2)O1 (stereo not given),12.4% [at 20.6 µM] (inactive),
O=C(O)Cc1nn(Cc2ccc(Br)cc2F)c(=O)c2ccccc12,5.67% (inactive),
C[C@@](Cc1ccc(O)c(O)c1)(NN)C(=O)O,-1.28% (inactive),
Nc1ncnc2c1ncn2[C@H]1CC[C@@H](CO)O1,2.67% (inactive),
CC(C)c1ncc([N+](=O)[O-])n1C,4.01% (inactive),
O=C1CCC(=O)N1CO,-1.74% (inactive),

Structure (SMILES),"activity change, negative = inhibition",Potency
CC1=CC(=C(c2ccc(N)cc2)c2ccc(N)cc2)C=CC1=N,,14.6 µM (active)
CC[C@H]1OC(=O)[C@H](C)[C@@H](O[C@H]2C[C@@](C)(OC)[C@@H](O)[C@H](C)O2)C(C)[C@@H](O[C@@H]2O[C@H](C)C[C@H](N(C)C)[C@@H]2O)[C@](C)(OC)C[C@@H](C)C(=O)[C@H](C)[C@@H](O)[C@]1(C)O (stereo not given in full),-12.8% (inactive),
O=C(/C=C/c1cccc(F)c1)NC1CC1,-12.3% (inactive),
CCCCC/C=C\C/C=C\C/C=C\CCCCC(=O)O,8.99% (inactive),
OCC1(CO)COC(C(Cl)(Cl)Cl)OC1,-0.164% (inactive),
CC(C)CCC[C@@H](C)[C@H]1CC[C@H]2[C@@H]3CC[C@@H]4C[C@H](O)CC[C@]4(C)[C@H]3CC[C@]12C,-4.57% (inactive),
Cc1cc(-c2ccc(N=Nc3ccc4c(S(=O)(=O)O)cc(S(=O)(=O)O)c(N)c4c3O)c(C)c2)ccc1N=Nc1ccc2c(S(=O)(=O)O)cc(S(=O)(=O)O)c(N)c2c1O,-0.7% (inactive),
C=N[C@@H](C(=O)N[C@@H]1C(=O)N2[C@@H]1SC(C)(C)[C@@H]2C(=O)O)c1ccccc1,5.2% (inactive),
CO/N=C(\C(=O)N[C@@H]1C(=O)N2C(C(=O)O)=C(C[N+]3(C)CCCC3)CS[C@H]12)c1csc(N)n1,4.55% (inactive),
CN(Cc1ccccc1)Cc1ccccc1,-0.747% (inactive),
Cc1ccc(S(=O)(=O)NCl)cc1,2.44% (inactive),
CO[C@@]1(NC(=O)C2SC(=C(C(N)=O)C(=O)O)S2)C(=O)N2C(C(=O)O)=C(CSc3nnnn3C)CS[C@@H]21 (stereo not given in full),17% [at 20.6 µM] (inactive),
C=CCN1CCCC1CNC(=O)c1cc(S(N)(=O)=O)cc(OC)c1OC (stereo not given),-1.92% (inactive),
Nc1nc(NC2CC2)c2ncn([C@@H]3C=C[C@@H](CO)C3)c2n1,-0.634% (inactive),
CN1CCCC(CN2c3ccccc3Sc3ccccc32)C1 (stereo not given),-5.24% (inactive),
CCN(CC)CCOC[C@H]1O[C@@H](O)[C@H](OCCN(CC)CC)[C@@H](O)[C@@H]1O,-1.42% (inactive),
CC(C)(C)c1ccc(CN2CCN(C(c3ccccc3)c3ccc(Cl)cc3)CC2)cc1 (stereo not given),17.4% (inactive),
Cc1nc(NS(=O)(=O)c2ccc(N)cc2)nc(C)c1Br,5.21% (inactive),
CC/C(=C(/CC)c1ccc(OP(=O)(O)O)cc1)c1ccc(OP(=O)(O)O)cc1,-3.05% (inactive),
NC(=O)[C@@H]1C[C@]2(NC(=O)NC2=O)c2cc(F)ccc2O1,-1.01% (inactive),

# Source: PubChem BioAssay (NCATS)
